Source: PubChem BioAssay
CYP2C19 act: increases human CYP2C19 enzyme activity | P33261 | recombinant CYP2C19, luciferin-H EGE luminescence; active compounds read high; 0 = fully inhibited enzyme, 1 = untreated enzyme | activation factor at 5 µM | 96,000 tested, under 10 active | AID 1025;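 active means activation factor of at least 2 at 5 µM in the primary screen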;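 further: 0 = wells with 2.5 mM tranylcypromine and 1 = vehicle-only wells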
CYP2C9 act: activators of human CYP2C9; recombinant CYP2C9, luciferin-H conversion, luminescence; active compounds read high; factor 1 = untreated enzyme, 0 = blocked; activation factor at 5 µM; 1.4% of 96,000 active;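 active means activation factor of 2 or more for CYP2C9 at a 5 µM dose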;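 further: 0 = sulfaphenazole-blocked wells and 1 = vehicle-only wells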
Target sequence (P11712 whole entry, looked up): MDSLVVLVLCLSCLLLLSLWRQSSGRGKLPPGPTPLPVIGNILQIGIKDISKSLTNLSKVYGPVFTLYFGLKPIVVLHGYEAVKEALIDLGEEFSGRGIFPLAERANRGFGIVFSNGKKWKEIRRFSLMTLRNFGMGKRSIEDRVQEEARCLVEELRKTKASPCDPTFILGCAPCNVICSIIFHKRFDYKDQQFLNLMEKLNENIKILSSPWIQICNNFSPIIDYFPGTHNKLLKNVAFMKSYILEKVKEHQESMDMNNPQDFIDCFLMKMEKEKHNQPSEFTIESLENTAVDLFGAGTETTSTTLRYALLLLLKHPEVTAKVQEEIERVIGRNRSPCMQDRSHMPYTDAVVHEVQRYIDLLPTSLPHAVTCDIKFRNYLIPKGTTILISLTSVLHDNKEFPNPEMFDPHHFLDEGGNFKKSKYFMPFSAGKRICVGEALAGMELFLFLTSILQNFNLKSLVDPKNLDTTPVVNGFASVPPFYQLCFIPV
PostGolgi ctrl: yeast control strain growth, post-Golgi counter-screen | efflux-deficient yeast background strain, growth absorbance A615, 16 h | inhibition, % at 10 µM | 5% of 98,000 active | AID 738
CYP2C19 inh: inhibitors of human CYP2C19; 21% of 96,000 active; P33261; inhibition, % at 5 µM; CYP2C19 Supersomes, luciferin-H EGE luminescence, 30 min;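 active means CYP2C19 inhibition above a set limit at 5 µM in the primary screen, cut at about 50% in these data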;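 further: plate controls were negative control wells for no effect and 2.5 mM tranylcypromine positive control for full effect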
CYP2C9 inhib: blocks human cytochrome P450 2C9 | inhibition, % at 5 µM | 20% of 96,000 active | P11712 | CYP2C9 Supersomes, luciferin-H conversion, luminescence;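 active means blocking of liver enzyme CYP2C9 beyond about 50% at 5 µM, limit read from the data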
PostGolgi yeast: growth inhibition of a yeast mutant, post-Golgi transport screen; post-Golgi transport phenotypic cell assay; inhibition, % at 10 µM; 0.9% of 98,000 active; AID 739;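 further: yeast cells grown in 1536-well plates; yeast grown about 18 h at 30C before absorbance read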
* = called active by the depositor; · = no result shown. Compounds with a hit are over-represented: about 32% of the library has one in this group of screens. Unless noted, no stated cut-off is given here; in the data, active means inhibition above about 30%; inactive means the rest.

SMILES	CYP2C19 act	CYP2C9 act	PostGolgi ctrl	CYP2C19 inh	CYP2C9 inhib	PostGolgi yeast
Cc1ccc(-c2nnc(N3CCN(C(=O)CN4CCOCC4)CC3)c3ccccc23)cc1	0.8	0.7	-1.8	19.4	31.1	5.4
CCCCCCCCCCS(=O)(=O)N/N=C/c1ccc([N+](=O)[O-])cc1	0.7	0.6	5.1	28.9	35.8	-2.3
COc1ccccc1CNC(=O)C1CCCN(S(=O)(=O)c2cnc[nH]2)C1 (stereo not drawn)	0	0.1	-3.7	96.6*	90.0*	-5.5
Clc1ccccc1-c1nnn(Cc2ccc(-c3nn[nH]n3)cc2)n1	0.3	0.1	-1.9	68.5*	85.5*	4.9
N#CCSc1nc(N)c(C#N)c(C2CCCCC2)c1C#N	0.9	0.5	50.8*	10.6	52.8*	18.0
O=C(Nc1ccc(Cl)cc1C(=O)N1CCOCC1)c1ccco1	1.1	1	11.1	-8.8	2.4	1.6
COc1cccc(NC(=O)Cn2c(=O)oc3ccccc32)c1	0.3	0.6	2.2	67.6*	38.1	8.8
CCCSc1nc(C)cc(C)c1C(N)=O	1.2	1.1	1.2	-23.9	-12.3	-13.9
COc1ccc(OCC(O)CNC(=O)c2ccc(Br)cc2)cc1 (stereo not drawn)	0.5	0.5	2.3	51.7*	46.4	19.1
NS(=O)(=O)c1ccc(CCNC(=O)c2ccc(S(=O)(=O)N3CCCCC3)cc2)cc1	0.6	0.4	4.1	40.2	60.6*	-1.6
COc1ccc(C2CC(=O)C(C=NCCO)=C(O)C2)cc1OC (stereo not drawn)	1.1	1.1	-8.8	-8.2	-10.5	-10.7
CN(c1ccccc1)c1nc(N2CCCC2)nc(-n2ccnc2)n1	0.6	0.6	90.5*	39.7	39.4	104.5*
COc1ccc(NC(=O)C(NS(=O)(=O)c2ccc3c(c2)CCCN3C(C)=O)C(C)C)c(OC)c1 (stereo not drawn)	0.9	0.4	-7.3	12.5	64.5*	9.4
COc1ccc(CN(Cc2cc3cc4c(cc3[nH]c2=O)OCO4)C(=O)NC2CCCCC2)cc1	1	0.1	9.0	-2.9	89.9*	0.3
Cc1cccc(N2CCN(C(=O)c3ccncc3)CC2)c1C	0	0.1	1.4	99.9*	86.0*	7.9
COc1cc(C2C(C#N)=C(N)Oc3cc(C)n(CC4CCCO4)c(=O)c32)cc2c1OCO2 (stereo not drawn)	1	1	8.8	-1.4	-0.8	1.3
Cc1nc2c(C(=O)N3CCN(c4ccccn4)CC3)cnn2c(C)c1Cc1cccc(Cl)c1	0	0.3	26.8	98.2*	73.9*	7.2
CC(C)C(c1nnnn1Cc1ccc(F)cc1)N1CCSCC1 (stereo not drawn)	·	·	3.0	·	·	7.1
CCOC(=O)CSC1=C(C#N)C(C)C2=C(CCCC2=O)N1 (stereo not drawn)	0.1	1	1.4	94.0*	-3.0	-1.8
Cc1ccc(-n2c(Cc3cccn3C)nnc2SCC(=O)Nc2cc(C)on2)cc1	1	0.9	-4.0	2.5	5.1	-0.5
CCN1CCN(C(=O)c2ccc(COc3ccc(Cl)cc3)o2)CC1	1	1	-6.9	-2.9	1.1	5.7
CCCN(CCC)CCCNC(=O)CC1Nc2ccccc2NC1=O (stereo not drawn)	1	1.4	-8.5	1.3	-41.1	1.7
Cc1cc(C)cc(NC(=O)c2cccn2-c2ncc(C(F)(F)F)cc2Cl)c1	0.5	0.8	14.5	49.9	19.9	-3.5
Cc1cc(C(=O)N2CCN(Cc3ccccc3)CC2)on1	0	0.9	-0.9	95.1*	9.8	-3.4
CCSc1ncc(/C=N/Nc2ccc([N+](=O)[O-])cc2)n1C	1	1	4.6	0.5	3.5	-6.7
SMILES	CYP2C19 act	CYP2C9 act	PostGolgi ctrl	CYP2C19 inh	CYP2C9 inhib	PostGolgi yeast
O=[n+]1c2c(n([O-])c3cc(Cl)ccc31)CCCC2	1	0.8	-0.3	1.8	17.2	8.2
O=S(=O)(Cc1cc(Oc2ccccc2)nc(-c2ccccc2)n1)c1ccccc1	0.4	0.4	11.1	58.8*	61.2*	5.3
Cc1cc(C)n(-c2nc3ccccc3nc2N2CCN(S(=O)(=O)c3ccc4ccccc4c3)CC2)n1	0.7	0.5	26.5	33.4	49.5	-3.3
CCCN1C(=O)SC(CC(=O)Nc2ccccc2)C1=O (stereo not drawn)	0.1	0.5	0.3	88.8*	50.3*	-1.9
CCN1C(=O)C(O)(CC(=O)c2cc(C)ccc2C)c2ccccc21 (stereo not drawn)	0.6	1	8.5	44.3	-1.8	14.7
CC(C)c1nc2n[nH]c(N)c2c2c1CSC(C)(C)C2	1.1	0.8	1.2	-12.5	17.9	-6.8
O=C1CC(c2cccs2)c2cc3c(cc2N1)OCO3 (stereo not drawn)	0.3	0.8	16.2	67.1*	18.9	-5.4
Cc1ccc(-c2noc(CCCC(=O)Nc3cccnc3)n2)cc1	1	0.7	4.2	-2.3	34.3	10.1
CCc1ccc(NC(=O)C2(c3ccccc3)CC2(Cl)Cl)cc1 (stereo not drawn)	0.7	0.6	30.7*	33.4	40.4	-2.2
Cn1c(=Nc2ccccc2)sc2ccccc21	0.2	0.6	-0.3	81.2*	41.4	-4.6
CCCCNC(=O)C(C#N)c1nc2ccccc2nc1N1CCN(c2ccccc2F)CC1 (stereo not drawn)	·	·	12.9	·	·	-2.2
CC(C)NC(=O)c1onc(CSc2ccc(Cl)cc2)c1C(=O)O	0.8	0.3	23.5	19.0	70.1*	4.0
Nc1c(C(=O)NCc2ccc3c(c2)OCO3)nnn1-c1ccc(OC(F)(F)F)cc1	0.9	0.8	8.4	6.1	22.1	-15.0
Cc1ccc(N/N=C/c2c(O)cc(C)oc2=O)cc1	0.6	0.5	1.7	36.9	50.0*	24.2
O=C(NNC(=O)c1ccc(SCC2CCCO2)c([N+](=O)[O-])c1)c1ccc(F)cc1 (stereo not drawn)	1	0.8	2.6	-2.9	19.2	5.5
Cc1sc(NC(=O)c2ccccc2)c(C(=O)NC(C)C)c1C	0.9	0.5	13.0	5.3	53.0*	1.3
CCC1CCCCN1C(=O)CSc1nnc(-c2cccc(Cl)c2)o1 (stereo not drawn)	0	2.3*	6.5	97.5*	-128.5	-8.8
COc1c(Cl)cc(-c2noc(C)c2C(=O)NCCc2ccc(C)cc2)cc1Cl	1	0.6	37.3*	-2.3	39.3	2.2
O=C(CN1C(=O)COc2ccccc21)Nc1ccc2c(c1)OCCO2	0.4	0.7	2.4	57.1*	33.2	-2.6
CCc1nnc(NS(=O)(=O)c2ccc(N3C(=O)C4CC=C(Cl)CC4C3=O)cc2)s1 (stereo not drawn)	0.9	0.5	9.8	13.3	50.2*	1.1
O=C(/C=C/c1cccc(Cl)c1)Nc1ccncc1	0	0	12.5	99.0*	98.7*	1.3
C=CCSC1=C(C#N)C(c2ccccc2Cl)CC(=O)N1 (stereo not drawn)	0.3	0.5	26.6	73.0*	49.8	-1.1
COc1cc(OC)cc(OCC(O)Cn2ccnc2C)c1 (stereo not drawn)	0.6	0.6	-2.7	44.5	38.0	-3.8
CCn1c(=NC(=O)CSCC(=O)Nc2nccs2)sc2ccccc21	0.1	0.2	27.0	92.4*	83.7*	-2.3
